Structures can show the parent of a compound that is named as a salt. Where two headings read alike, the source gives them in different places. Hit rate of the full screen: of about 3,300 compounds, about 60 (2%) showed an effect of 50% or more. The list comes from a sample in which strong results are over-represented; it also holds similar structures and randomly drawn compounds. Bridge positions count the residues as written; N and C are the ends. Square brackets hold non-standard residues; d marks the D form. Peptide text beside a SMILES is read from it. * marks the point of attachment. NMePhe(4-NMe2) = CN[C@@H](Cc1ccc(N(C)C)cc1)C(=O)O; Pip(4-oxo) = O=C1CCN[C@H](C(=O)O)C1; Picolinoyl(3-OH) = O=C(c1ncccc1O)*; Phg = N[C@H](C(=O)O)c1ccccc1; dAbu = CC[C@@H](N)C(=O)O
Tested on: HCoV-OC43
Set-up: species or system RD; HTS, protection from HCoV-OC43 induced cell death, luminescent cell viability (CellCounting-Lite 2.0), inhibition rate
Conditions: 24 h post infection, 1 h compound pre-incubation, 10 µM, inhibitor

Structure (SMILES): CC(=O)O[C@H]1C[C@@]2(C)[C@@H](C[C@@H](O)[C@H]3[C@@]4(C)CC[C@@H](O)[C@@H](C)[C@@H]4CC[C@@]32C)/C1=C(\CCC=C(C)C)C(=O)O [Fusidic acid (sodium salt)]
- OC43 Inhibition rate: 1.2%

Structure (SMILES): CC(C)=CCc1c(-c2ccc(O)cc2O)oc2c3c(cc(O)c2c1=O)OC(C)(C)C=C3 [Morusin]
- OC43 Inhibition rate: 5.8%

Structure (SMILES): O=c1cc(-c2ccccc2)oc2ccccc12 [Flavone]
- OC43 Inhibition rate: 0.3%

Structure (SMILES): CC(=O)N[C@H](C(=O)O)C(C)C [Acetylvaline]
- OC43 Inhibition rate: -0.2%

Structure (SMILES): O=S(=O)(O)CCO [Isethionic acid sodium salt]
- OC43 Inhibition rate: -0.5%

Structure (SMILES): CCCCCCCCCC(O)CC(=O)O (stereo not drawn) [3-Hydroxydodecanoic acid]
- OC43 Inhibition rate: -3.9%

Structure (SMILES): CC[C@H]1NC(=O)[C@@H](NC(=O)c2ncccc2O)[C@@H](C)OC(=O)[C@H](c2ccccc2)NC(=O)[C@@H]2CC(=O)CCN2C(=O)[C@H](Cc2ccc(N(C)C)cc2)N(C)C(=O)[C@@H]2CCCN2C1=O [Pristinamycin IA] ({Picolinoyl(3-OH)}-T[dAbu]P[NMePhe(4-NMe2)][Pip(4-oxo)][Phg]; ester 1-C)
- OC43 Inhibition rate: 1.7%

Structure (SMILES): COc1ccc2c(c1OC)CN(C)c1c-2ccc2cc3c(cc12)OCO3 [Dihydrochelerythrine]
- OC43 Inhibition rate: 1.4%

Structure (SMILES): CC(C)=CCC[C@](C)(O)[C@@H]1CC=C(C)CC1 [Levomenol]
- OC43 Inhibition rate (OC43 Inhibition rate, 24 h): -0.7%

Structure (SMILES): CC(=O)O[C@@H]1CC[C@@]2(C)[C@@H](CC[C@]3(C)[C@@H]2CC=C2[C@@H]4[C@@H](C)[C@H](C)CC[C@]4(C)CC[C@]23C)[C@@]1(C)C(=O)O [3-Acetyl-beta-boswellic acid]
- OC43 Inhibition rate: 66.7%

Structure (SMILES): NCCCCNCCCN [Spermidine]
- OC43 Inhibition rate (OC43 Inhibition rate, 24 h): -0.8%

Structure (SMILES): COc1ccc(-c2oc3c(CC=C(C)C)c(O)cc(O)c3c(=O)c2O[C@@H]2O[C@@H](C)[C@H](O)[C@@H](O)[C@H]2O[C@@H]2O[C@@H](C)[C@H](O)[C@@H](O)[C@H]2O)cc1 [2''-O-Rhamnosylicariside II]
- OC43 Inhibition rate: 0.3%

Structure (SMILES): O=c1c(-c2ccc(O)cc2)coc2cc(O)cc(O)c12 [Genistein]
- OC43 Inhibition rate: 6.8%

Structure (SMILES): COC(=O)C1=CO[C@@H](O[C@@H]2O[C@H](CO)[C@@H](O)[C@H](O)[C@H]2O)[C@@H]2[C@@]3(C)O[C@H]3[C@@H](O)[C@]12O [Sesamoside]
- OC43 Inhibition rate: -1.2%

Structure (SMILES): CC(C)=CCc1c(O)cc(O)c2c(=O)c(O[C@@H]3O[C@@H](C)[C@H](O)[C@@H](O)[C@H]3O)c(-c3ccc(O)cc3)oc12 [IKarisoside A]
- OC43 Inhibition rate: 14.9%

Structure (SMILES): O=C(O)c1ccccc1 [Benzoic acid]
- OC43 Inhibition rate: -0.2%

Structure (SMILES): CC(=O)NCCCC[C@H](N)C(=O)O [Nepsilon-Acetyl-L-lysine]
- OC43 Inhibition rate: -0.2%

Structure (SMILES): C[C@H](CCC(=O)NCC(=O)O)[C@H]1CC[C@H]2[C@@H]3CC[C@@H]4C[C@H](O)CC[C@]4(C)[C@H]3C[C@H](O)[C@]12C [Glycodeoxycholic acid (monohydrate)]
- OC43 Inhibition rate (OC43 Inhibition rate, 24 h): -0.8%

Structure (SMILES): C[C@]12CC[C@@H](O)C[C@H]1CC[C@@H]1[C@@H]2[C@@H](O)C[C@@]2(C)[C@H]1CC[C@]2(O)C(=O)CO [Tetrahydrocortisol]
- OC43 Inhibition rate: -0.2%

Structure (SMILES): C=C1C(=O)O[C@H]2C[C@@H](C)[C@@H]3CCC(=O)[C@@]3(C)[C@@H](OC(C)=O)[C@H]12 [Ergolide]
- OC43 Inhibition rate: 10.6%

Structure (SMILES): Cn1cc(C(=O)O)ccc1=O [1-Methyl-6-oxo-1,6-dihydropyridine-3-carboxylic acid]
- OC43 Inhibition rate: 0.2%

Structure (SMILES): COc1ccc([C@H]2OC[C@H]3[C@@H]2CO[C@@H]3c2ccc(OC)c(OC)c2)cc1OC [Pinoresinol dimethyl ether]
- OC43 Inhibition rate (OC43 Inhibition rate, 24 h): 1.1%

Structure (SMILES): O=C(CCc1ccc(O)c(O)c1)NCCCNCCCCNCCCNC(=O)CCc1ccc(O)c(O)c1 [Kukoamine A]
- OC43 Inhibition rate: 2.2%

Structure (SMILES): CCCCC1OC(=O)C2=CCCCC21 (stereo not drawn) [Sedanolide]
- OC43 Inhibition rate: -0.1%

Structure (SMILES): CC(=O)O[C@@]12CO[C@@H]1C[C@H](O)[C@@]1(C)C(=O)[C@H](O)C3=C(C)[C@@H](OC(=O)[C@H](O)[C@@H](NC(=O)c4ccccc4)c4ccccc4)C[C@@](O)([C@@H](OC(=O)c4ccccc4)[C@H]21)C3(C)C [10-Deacetyltaxol]
- OC43 Inhibition rate: 0.2%

Structure (SMILES): CCC/C=C\C=C\CCCCCCCCCO [Bombykol]
- OC43 Inhibition rate: 1.1%

Structure (SMILES): COc1ccc(-c2oc3c(CC=C(C)C)c(O)cc(O)c3c(=O)c2O)cc1 [Icaritin]
- OC43 Inhibition rate: 0.1%

Structure (SMILES): C=C[C@H]1CN2CC[C@@]3(C(=O)Nc4ccccc43)[C@@H]2C[C@@H]1/C(=C\OC)C(=O)OC [Isocorynoxeine]
- OC43 Inhibition rate: -0.3%

Structure (SMILES): O=c1c2c3c(ccc2cc2n1CCc1cc4c(cc1-2)OCO4)OCO3 [8-Oxocoptisine]
- OC43 Inhibition rate: -0.2%

Structure (SMILES): COc1ccc2cc3n(c(=O)c2c1OC)CCc1cc2c(cc1-3)OCO2 [Oxyberberine]
- OC43 Inhibition rate: 58.7%

Structure (SMILES): O=C(O)c1ccc(=O)oc1 [Coumalic acid]
- OC43 Inhibition rate: 10.5%

Structure (SMILES): CCCCCCCC/C=C\CCCCCCCCCCCCCC(=O)O [Nervonic acid]
- OC43 Inhibition rate: -2.1%

Structure (SMILES): COc1cc([C@H]2Oc3cc([C@H]4Oc5cc(O)cc(O)c5C(=O)[C@@H]4O)ccc3O[C@@H]2CO)ccc1O [Silibinin]
- OC43 Inhibition rate (OC43 Inhibition rate, 24 h): 1.4%

Structure (SMILES): CCC/C=C1\OC(=O)C2=C1CC[C@H]1[C@H]3C=C4C(=O)O/C(=C\CCC)[C@@]4(CC3)[C@@H]21 [Levistolide A]
- OC43 Inhibition rate: 77.4%

Structure (SMILES): C[C@@H]1C/C=C/C=C/C=C/C=C/[C@H](O[C@@H]2O[C@H](C)[C@@H](O)[C@H](N)[C@@H]2O)C[C@@H]2O[C@](O)(C[C@@H](O)C[C@H]3O[C@@H]3/C=C/C(=O)O1)C[C@H](O)[C@H]2C(=O)O [Natamycin]
- OC43 Inhibition rate: -0.1%

Structure (SMILES): Oc1cc(O)cc(/C=C/c2c(O)cccc2O)c1 [Gnetol]
- OC43 Inhibition rate: -1%

Structure (SMILES): Nc1ncnc2c1ncn2[C@@H]1C[C@H](CO)[C@@H](O)[C@H]1O [Aristeromycin]
- OC43 Inhibition rate: 53.9%

Structure (SMILES): Nc1ncnc2c1ncn2[C@H]1C[C@H](O)[C@@H](CO)O1 [2'-Deoxyadenosine monohydrate]
- OC43 Inhibition rate (OC43 Inhibition rate, 24 h): -2.3%

Structure (SMILES): COc1cc(O)cc2oc(-c3ccc(O)c(O)c3)c(O)c(=O)c12 [Azaleatin]
- OC43 Inhibition rate: 7.4%

Structure (SMILES): COc1ccc(-c2oc3c(CC=C(C)C)c(O[C@@H]4O[C@H](CO)[C@@H](O)[C@H](O)[C@H]4O)cc(O)c3c(=O)c2O[C@@H]2O[C@@H](C)[C@H](O)[C@@H](O)[C@H]2O[C@@H]2OC[C@@H](O)[C@H](O)[C@H]2O)cc1 [Epimedin B]
- OC43 Inhibition rate: 1%

Structure (SMILES): O=C(CC(=O)c1ccccc1)c1ccccc1 [DBM, dibenzoylmethane]
- OC43 Inhibition rate: 102.9%

Structure (SMILES): C[C@@H]1[C@H](O)[C@@H](C)/C=C/C=C/C=C/C=C/C=C/C=C/C=C/[C@H](O[C@@H]2O[C@H](C)[C@@H](O)[C@H](N)[C@@H]2O)C[C@@H]2O[C@](O)(C[C@@H](O)C[C@@H](O)[C@H](O)CC[C@@H](O)C[C@@H](O)CC(=O)O[C@H]1C)C[C@H](O)[C@H]2C(=O)O [amphotericin B]
- OC43 Inhibition rate: 103.7%

Structure (SMILES): CC1=CC(=O)C(C(C)C)CC1 (stereo not drawn) [Piperitone]
- OC43 Inhibition rate: -0.8%

Structure (SMILES): CC1(C)[C@H](OC(=O)c2ccccc2)CC[C@]2(C)C3=CC[C@@]4(C)[C@@H]5C[C@](C)(COC(=O)c6ccccc6)CC[C@]5(C)CC[C@]4(C)C3=CC[C@@H]12 [3,29-O-Dibenzoyloxykarounidiol]
- OC43 Inhibition rate: -4.4%

Structure (SMILES): N[C@H](C(=O)O)[C@@H]1CC(Cl)=NO1 [Acivicin (hydrochloride)]
- OC43 Inhibition rate: 61.6%

Structure (SMILES): C=C1C[C@@]23CC[C@H]4[C@@](C)(CCC[C@@]4(C)C(=O)O[C@@H]4O[C@H](CO)[C@@H](O)[C@H](O)[C@H]4O[C@@H]4O[C@H](CO)[C@@H](O)[C@H](O)[C@H]4O)[C@@H]2CC[C@]1(O[C@@H]1O[C@H](CO)[C@@H](O)[C@H](O[C@@H]2O[C@H](CO)[C@@H](O)[C@H](O)[C@H]2O)[C@H]1O[C@@H]1O[C@H](CO)[C@@H](O)[C@H](O)[C@H]1O)C3 [Rebaudioside D]
- OC43 Inhibition rate: 1.1%

Structure (SMILES): O=c1cc(-c2ccccc2)oc2c(O)c(O)ccc12 [7,8-Dihydroxyflavone]
- OC43 Inhibition rate: 0.2%

Structure (SMILES): O=C(O)[C@H](O)[C@H](O)[C@@H](O)[C@H](O)[C@H](O)CO [NSC 42196]
- OC43 Inhibition rate: 3.4%

Structure (SMILES): N[C@@H](Cc1c[nH]cn1)C(=O)O [L-Histidine (hydrochloride hydrate)]
- OC43 Inhibition rate (OC43 Inhibition rate, 24 h): 2.4%

Structure (SMILES): CC(C)=CCc1c(O)cc(O)c2c(=O)cc(-c3ccc(O)cc3)oc12 [Licoflavone C]
- OC43 Inhibition rate: 7.3%

Structure (SMILES): CC(C)=CCc1c(O)ccc(-c2coc3cc(O)cc(O)c3c2=O)c1O [Licoisoflavone A]
- OC43 Inhibition rate: 59.7%

Structure (SMILES): CC(=O)O[C@@H]1CC[C@@]2(C)[C@@H](CC[C@]3(C)[C@@H]2[C@H](O)C=C2[C@@H]4[C@@H](C)[C@H](C)CC[C@]4(C)CC[C@]23C)[C@@]1(C)C(=O)O [3-O-Acetyl-11-hydroxy-beta-boswellic acid]
- OC43 Inhibition rate: 15.2%

Structure (SMILES): CC(C)=CCC[C@](C)(O[C@@H]1O[C@H](CO)[C@@H](O)[C@H](O)[C@H]1O)[C@H]1CC[C@]2(C)[C@@H]1[C@H](O)C[C@@H]1[C@@]3(C)CC[C@H](O)C(C)(C)[C@@H]3[C@@H](O[C@@H]3O[C@H](CO)[C@@H](O)[C@H](O)[C@H]3O[C@@H]3OC[C@@H](O)[C@H](O)[C@H]3O)C[C@]12C [Notoginsenoside R1]
- OC43 Inhibition rate: 0.5%

Structure (SMILES): O=C(c1ccccc1)c1ccccc1 [Benzophenone]
- OC43 Inhibition rate: -0.1%

Structure (SMILES): C[C@H]1[C@H](C)CC[C@]2(C)CC[C@]3(C)C(=CC[C@@H]4[C@@]5(C)CC[C@@H](O)[C@](C)(C(=O)O)[C@@H]5CC[C@]43C)[C@H]12 [β-Boswellic acid]
- OC43 Inhibition rate: -0.2%

Structure (SMILES): Cn1cnc2c(ncn2[C@@H]2O[C@H](CO)[C@@H](O)[C@H]2O)c1=O [1-Methylinosine]
- OC43 Inhibition rate: 0.1%

Structure (SMILES): COc1nccc(N)n1 [2-O-Methylcytosine]
- OC43 Inhibition rate: 0.2%

— article PMC12431657, “Discovery and mechanistic insights of dibenzoylmethane as a broad spectrum inhibitor of coronavirus” (PLOS Pathogens, 2025)
